Read-out in the test: Secreted IgG (sIgG), gene 3500
The test is described as follows: BSK_BT_sIgG: BioMAP Diversity Plus: BT Assay for Secreted IgG (sIgG) Biomarker Activity (AID 2284226). As to conditions: primary human B cells with PBMC. In short, it runs like this:
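ELISA quantitation of secreted IgG from human B cells co-cultured with PBMC, sampled 24 h post-dosing. Values fitted relative to DMSO vehicle as baseline, positive fitting direction.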

Active and inactive are the calls of the source. How the source made its calls: active means hit-call score of the fitted dose curve at least 0.9, where 1 is the maximum; inactive means score below 0.9.

Take `CCOC(=O)C1=NN(c2ccc(Cl)cc2Cl)C(C)(C(=O)OCC)C1` (centres undefined): the AC50 was 20 µM (active).

`CCCCCCCO`: the result was inactive. On the same count and under the same terms, for `CCCCCCCCCCCC(C)=O` the value was “inactive”.

As to `C=CC(=O)OCC(C)OCC(C)OCC(C)OC(=O)C=C` (centres undefined), the AC50 was 3.06 µM (active). As to `COC(OC)(C(=O)c1ccccc1)c1ccccc1`, the result was inactive. `Oc1c(Cl)cc(Cl)c(Cl)c1Cl`: the AC50 is 33.5 µM (active). In the case of `C=CC(=O)OCCCCCCOC(=O)C=C`, the AC50 is 5.85 µM (active). As to `CCC1(C)C(=O)N(Cl)C(=O)N1Cl` (centres undefined), the outcome was inactive. On to `CC1=CC=C(C(C)C)CC1`, for which the AC50 is 20 µM (active).

As a reminder, the AC50 is the midpoint of the concentration-response curve, whichever way the signal moves.
